PubChem BioAssay (NCATS)
Values joined by “and” are separate entries in the source; they are usually repeats but may differ in a detail not shown here. Equal entries are not always repeated. Inconclusive results are not listed. Some compounds were tested as several samples or in several runs, with calls that do not always agree. Active and inactive are the calls of the source. Unless noted, calls follow the shape of the dose curve; as a rule, active = well fitted curve in the direction sought with a large enough effect; inconclusive = small, poorly fitted or top-dose-only effect, or another doubt; inactive = no such curve, though single readings can be large; an effect the other way counts as inactive or inconclusive.

Columns and labels:
[1] = target: Endonuclease 4 (Escherichia coli (strain K12)) (UniProt P0A6C1); assay: Counterscreen for APE1 Inhibitors: qHTS Validation Assay for Inhibitors of Endonuclease IV (AID 1708); also: % is scaled to controls: 0 for no effect and ±100 for the full control effect; conditions: E. coli endonuclease IV, DNA cleavage fluorescence; series mostly up to 57.1 µM
Method in brief: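 qHTS concentration-response format; LOPAC1280 tested under APE1-screen conditions. 2 nM enzyme, 15 min compound preincubation at RT, then 50 nM TAMRA/BHQ-2 abasic substrate; kinetic fluorescence read, three reads at 60 s intervals.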

[2] = qHTS for differential inhibitors of proliferation of Plasmodium falciparum line 3D7 (AID 1876); also: potency is read from the fitted curve at half-maximal effect; conditions: P. falciparum 3D7 proliferation inhibition; series mostly up to 28.7 µM
[3] = qHTS for differential inhibitors of proliferation of Plasmodium falciparum line D10 (AID 1877); conditions: series mostly up to 28.7 µM;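 also: parasites grown with compound for 72 h before DNA staining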; also: potency is read from the fitted curve at half-maximal effect
[4] = qHTS for differential inhibitors of proliferation of Plasmodium falciparum line HB3 (AID 1886); conditions: Potency: Plasmodium falciparum HB3 proliferation inhibition; series mostly up to 28.7 µM;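 also: parasites grown with compound for 72 h before SYBR Green readout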; also: potency is read from the fitted curve at half-maximal effect
[5] = target: Cytochrome P450 1A2 (Homo sapiens) (UniProt P05177); assay: p450-cyp1a2 (AID 410; calls by dose curve; also: potency is read from the fitted curve at half-maximal effect); conditions: recombinant CYP1A2, luciferin-ME demethylation, luminescence; series mostly up to 57 µM
Method in brief: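 20nM CYP1A2 with 100uM Luciferin-ME (at Km) in 100mM KPO4; compound preincubated 10 min, NADPH regeneration added, 60 min at room temperature. Luciferin quantified by luminescence after detection reagent; normalized to 57 uM furafylline.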

[6] = target: Glucocorticoid receptor (Homo sapiens) (UniProt P04150); assay: GR-GFP Redistribution (AID 450;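 active = compounds whose dose series gives a full or clear partial fitted curve of increased nuclear translocation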; also: potency is read from the fitted curve at half-maximal effect); conditions: U2OS GR-GFP nuclear translocation, laser cytometry, 2 h
[7] = target: Glucocorticoid receptor (Homo sapiens) (UniProt P04150); assay: GR-EFC Redistribution (AID 451; calls by dose curve; also: potency is read from the fitted curve at half-maximal effect); conditions: CHO-K1 GR-EFC translocation, beta-gal luminescence, 2 h
Method in brief: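 Translocation of GR-ED fusion to nuclear EA restores b-gal, read by luminescence after 1 h room-temperature detection. Engineered CHO-K1 biosensor cells, 1,000/well, exposed 2 h at 37 C to titrations up to 46 uM final.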

[8] = target: Mitogen-activated protein kinase 10 (Mus musculus) (UniProt Q61831); assay: JNK3 AlphaScreen Assay (AID 530; active = well fitted curve in either direction with a large enough effect, not every such curve was filed as active;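 also: kinase came from lysate of stimulated human HepG2 cells; signal reports phosphorylation of biotinylated GST-cJun 1-79 at Ser73 with 10 µM ATP; % is scaled to controls: 0 for no effect and ±100 for the full control effect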); conditions: JNK3 lysate, c-Jun phosphorylation; series mostly up to 57.1 µM
Method in brief: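 Compound titrations were preincubated 15 minutes at room temperature with substrate, antibody and pre-activated JNK3-containing HepG2 lysate. Reactions were started with 10 uM ATP and stopped with EDTA-containing bead buffer for AlphaScreen detection.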

[9] = target: Ubiquitin carboxyl-terminal hydrolase 1 (Homo sapiens) (UniProt O94782); assay: Inhibitors of USP1/UAF1: Pilot qHTS (AID 504865); conditions: purified USP1/UAF1, Ub-rhodamine cleavage fluorescence; series mostly up to 114 µM;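 also: rhodamine fluorescence freed from ubiquitin-rhodamine substrate followed over time; top concentration of the series differs between compounds; % is scaled to controls: 0 for no effect and ±100 for the full control effect; nearly all actives have a fitted effect of over 35% in size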
Method in brief: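 Deubiquitinase activity followed as kinetic rhodamine fluorescence release from 150 nM Ub-Rho. 1 nM USP1/UAF1 with compound, after 15 min room-temperature preincubation, in HEPES pH 7.8 buffer containing TCEP, EDTA, BSA and Tween-20.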

[10] = target: DNA dC->dU-editing enzyme APOBEC-3G (Homo sapiens) (UniProt Q9HC16); assay: qHTS for inhibitors of Vif-A3G interactions: Validation (AID 588379); conditions: Vif-A3G protein interaction assay; series mostly up to 46.1 µM; also: 0% is about no effect
Method in brief: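 HeLa cells stably expressing Vif and A3G-eYFP, 700 cells/well, incubated overnight at 37 deg C, then exposed to compound overnight at 37 deg C. Inhibition of Vif-mediated degradation read as increased yellow fluorescence (Ex 488/Em 500-530) by laser-scanning cytometry.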

[11] = Confirmatory qHTS for VERO E6 Cytotoxicity Assay: Counterscreen for SARS-CoV-2 CPE Assay (AID 1508605; calls by dose curve; also: % is scaled to controls: 0 for no effect and ±100 for the full control effect; nearly all actives have a fitted effect of over 60% in size); conditions: cell viability luminescence; series mostly up to 20 µM
[12] = target: Cytochrome P450 3A4 (Homo sapiens) (UniProt P08684); assay: qHTS Assay for Inhibitors and Substrates of Cytochrome P450 3A4 (AID 884); conditions: recombinant CYP3A4, Luciferin-PPXE luminescence; series mostly up to 57.1 µM; also: nearly all actives have a fitted effect of over 50% in size; also: potency is read from the fitted curve at half-maximal effect
Method in brief: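 20 nM human CYP3A4 with 25 uM Luciferin-PPXE (at KM) in 200 mM KPO4, preincubated 10 min with compound; NADPH regeneration started a 60 min RT reaction. Luciferin detected by luminescence, normalized to 57 uM ketoconazole as full inhibition.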

[13] = qHTS profiling of the MIPE4 collection as inhibitors of Plasmodium falciparum (3D7) proliferation (AID 743344; call rule not given here;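 also: scaled between DMSO vehicle wells and 0.29 µM artemisinin as full inhibition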); conditions: P. falciparum 3D7 in erythrocytes, SYBR Green DNA fluorescence, 72 h; at 28.5 µM (top of the series) unless noted
Method in brief: (§1)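 Erythrocytes infected with P. falciparum (0.3% parasitemia, 2.5% hematocrit) incubated with compounds 72 h at 37 C, 5% CO2. Lysis with saponin/Triton buffer containing SYBR Green I, overnight at room temperature in the dark; DNA fluorescence (485/535 nm) normalised to 0.29 uM artemisinin and DMSO.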

[14] = qHTS profiling of the MIPE4 collection as inhibitors of Plasmodium falciparum (DD2) proliferation (AID 743345; call rule not given here); conditions: P. falciparum Dd2 in erythrocytes, SYBR Green DNA, 72 h; at 28.5 µM (top of the series) unless noted
Method in brief: as §1

[15] = qHTS profiling of the MIPE4 collection as inhibitors of Plasmodium falciparum (HB3) proliferation (AID 743347; call rule not given here;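 also: plate controls were DMSO vehicle wells for no effect and artemisinin wells for full effect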); conditions: P. falciparum HB3 in erythrocytes, SYBR Green DNA, 72 h; at 28.5 µM (top of the series) unless noted
Method in brief: as §1

[16] = target: Nuclear receptor subfamily 1 group I member 3 (Homo sapiens) (UniProt Q14994); assay: Primary qHTS for antagonist of constitutive androstane receptor (CAR) against the NCATS DSHEA and TCM libraries (AID 1794836); conditions: CAR reporter cell assay, antagonist mode, luciferase; series mostly up to 40 µM;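 also: HepG2 cells stably expressing hCAR with CYP2B6 luciferase reporter stimulated by CITCO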
Method in brief: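 Antagonist mode: CAR reporter luminescence (ONE-Glo) in HepG2-CYP2B6-hCAR cells stimulated with 48 uM CITCO (final) over 24 h at 37 C, compounds titrated; viability read first by CellTiter-Fluor fluorescence.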

[17] = Counterscreen qHTS for small molecule stabilizers of the endoplasmic reticulum resident proteome: GLuc-NoTag assay (AID 1508627); conditions: Gaussia luciferase NoTag secretion counterscreen, luminescence, thapsigargin 100 nM for final 4 h; series mostly up to 76.4 µM;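 also: SH-SY5Y cells given compound then 100 nM thapsigargin to empty ER calcium; 0% = thapsigargin alone and -100% = DMSO vehicle control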
Method in brief: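 Luminescence of Gaussia luciferase secreted into the medium (coelenterazine, 0.07x final, unlysed cells) was the read-out. Human SH-SY5Y neuroblastoma cells constitutively secreting untagged GLuc received compound for 19 h, then 100 nM thapsigargin for 4 h.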

[18] = Confirmatory qHTS for small molecule stabilizers of the endoplasmic reticulum resident proteome: Secreted ER Calcium Modulated Protein (SERCaMP) assay (AID 1508628); conditions: SERCaMP secreted luciferase ER calcium/proteostasis reporter; series mostly up to 76.3 µM; also: nearly all actives have a fitted effect of over 40% in size; also: potency is read from the fitted curve at half-maximal effect
Method in brief: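 SH-SY5Y cells stably expressing GLuc-SERCaMP, treated 16 h with compound (primary 1.53, 7.67, 38.3 uM; confirmation 11 concentrations, up to 76.6 uM), then 100 nM thapsigargin for 4 h. Secreted Gaussia luciferase in medium read by coelenterazine luminescence.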

[19] = Cell Viability qHTS for small molecule stabilizers of the endoplasmic reticulum resident proteome (AID 1508629); conditions: cell viability counter-screen, 100 nM thapsigargin for final 4 h;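 also: human SH-SY5Y neuroblastoma cells carrying the GLuc-SERCaMP reporter; compound exposure about 46 h in total before the viability read; % is scaled to controls: 0 for no effect and ±100 for the full control effect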
[20] = Confirmatory qHTS for activators (rescue) of SARS-CoV-2 Cytopathic Effect (CPE) (AID 1508606; calls by dose curve; also: potency is read from the fitted curve at half-maximal effect; nearly all actives have a fitted effect of over 70% in size); conditions: Vero E6 SARS-CoV-2 CPE rescue, viability luminescence; series mostly up to 20 µM

Sequence of Cytochrome P450 3A4 (Homo sapiens) (P08684 whole entry, looked up): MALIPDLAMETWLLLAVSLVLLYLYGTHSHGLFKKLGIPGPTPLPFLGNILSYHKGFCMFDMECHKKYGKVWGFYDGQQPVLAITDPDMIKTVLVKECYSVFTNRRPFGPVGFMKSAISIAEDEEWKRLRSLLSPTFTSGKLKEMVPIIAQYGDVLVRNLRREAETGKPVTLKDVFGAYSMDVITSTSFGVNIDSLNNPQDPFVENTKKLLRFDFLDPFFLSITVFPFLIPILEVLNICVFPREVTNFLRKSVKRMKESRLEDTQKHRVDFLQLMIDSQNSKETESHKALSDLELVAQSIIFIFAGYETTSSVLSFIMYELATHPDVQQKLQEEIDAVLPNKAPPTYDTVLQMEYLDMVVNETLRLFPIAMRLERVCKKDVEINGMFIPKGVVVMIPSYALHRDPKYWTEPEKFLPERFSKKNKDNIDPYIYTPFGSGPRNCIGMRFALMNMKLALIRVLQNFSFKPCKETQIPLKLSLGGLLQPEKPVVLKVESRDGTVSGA
Sequence of Cytochrome P450 1A2 (Homo sapiens) (P05177 whole entry, looked up): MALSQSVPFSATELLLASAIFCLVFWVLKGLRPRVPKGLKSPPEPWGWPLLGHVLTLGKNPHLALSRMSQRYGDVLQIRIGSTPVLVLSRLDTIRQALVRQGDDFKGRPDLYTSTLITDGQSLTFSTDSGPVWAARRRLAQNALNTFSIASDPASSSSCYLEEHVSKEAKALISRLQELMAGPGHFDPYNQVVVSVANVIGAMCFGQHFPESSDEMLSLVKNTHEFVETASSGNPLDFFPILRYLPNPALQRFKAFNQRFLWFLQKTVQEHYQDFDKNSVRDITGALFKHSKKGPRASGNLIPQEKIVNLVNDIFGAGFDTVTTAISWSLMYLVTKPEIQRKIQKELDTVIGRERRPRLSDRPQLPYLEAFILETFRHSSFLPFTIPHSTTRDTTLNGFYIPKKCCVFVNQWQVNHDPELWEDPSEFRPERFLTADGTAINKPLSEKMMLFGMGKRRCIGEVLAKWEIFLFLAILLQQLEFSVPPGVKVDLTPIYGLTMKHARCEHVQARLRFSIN
Sequence of Nuclear receptor subfamily 1 group I member 3 (Homo sapiens) (Q14994 whole entry, looked up): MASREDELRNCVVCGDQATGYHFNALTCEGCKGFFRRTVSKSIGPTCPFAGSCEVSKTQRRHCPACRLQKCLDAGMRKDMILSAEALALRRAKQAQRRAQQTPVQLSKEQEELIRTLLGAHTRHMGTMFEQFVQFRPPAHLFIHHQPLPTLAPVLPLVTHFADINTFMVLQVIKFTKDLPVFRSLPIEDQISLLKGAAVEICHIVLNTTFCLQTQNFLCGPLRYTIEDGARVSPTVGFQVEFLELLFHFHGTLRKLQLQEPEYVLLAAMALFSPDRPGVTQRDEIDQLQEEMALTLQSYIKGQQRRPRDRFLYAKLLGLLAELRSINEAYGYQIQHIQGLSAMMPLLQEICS
Sequence of DNA dC->dU-editing enzyme APOBEC-3G (Homo sapiens) (Q9HC16 whole entry, looked up): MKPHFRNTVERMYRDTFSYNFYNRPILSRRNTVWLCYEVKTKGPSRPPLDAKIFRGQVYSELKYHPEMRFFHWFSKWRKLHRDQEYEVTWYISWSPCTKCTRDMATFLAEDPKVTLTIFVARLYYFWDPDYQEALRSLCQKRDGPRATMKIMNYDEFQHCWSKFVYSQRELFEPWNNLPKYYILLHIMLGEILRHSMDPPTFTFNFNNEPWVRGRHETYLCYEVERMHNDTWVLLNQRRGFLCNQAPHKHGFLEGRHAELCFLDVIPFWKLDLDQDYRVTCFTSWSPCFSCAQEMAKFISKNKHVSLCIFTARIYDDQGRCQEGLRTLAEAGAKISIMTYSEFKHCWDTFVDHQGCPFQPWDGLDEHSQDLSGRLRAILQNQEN
Sequence of Glucocorticoid receptor (Homo sapiens) (P04150 whole entry, looked up, the tested form may be a part): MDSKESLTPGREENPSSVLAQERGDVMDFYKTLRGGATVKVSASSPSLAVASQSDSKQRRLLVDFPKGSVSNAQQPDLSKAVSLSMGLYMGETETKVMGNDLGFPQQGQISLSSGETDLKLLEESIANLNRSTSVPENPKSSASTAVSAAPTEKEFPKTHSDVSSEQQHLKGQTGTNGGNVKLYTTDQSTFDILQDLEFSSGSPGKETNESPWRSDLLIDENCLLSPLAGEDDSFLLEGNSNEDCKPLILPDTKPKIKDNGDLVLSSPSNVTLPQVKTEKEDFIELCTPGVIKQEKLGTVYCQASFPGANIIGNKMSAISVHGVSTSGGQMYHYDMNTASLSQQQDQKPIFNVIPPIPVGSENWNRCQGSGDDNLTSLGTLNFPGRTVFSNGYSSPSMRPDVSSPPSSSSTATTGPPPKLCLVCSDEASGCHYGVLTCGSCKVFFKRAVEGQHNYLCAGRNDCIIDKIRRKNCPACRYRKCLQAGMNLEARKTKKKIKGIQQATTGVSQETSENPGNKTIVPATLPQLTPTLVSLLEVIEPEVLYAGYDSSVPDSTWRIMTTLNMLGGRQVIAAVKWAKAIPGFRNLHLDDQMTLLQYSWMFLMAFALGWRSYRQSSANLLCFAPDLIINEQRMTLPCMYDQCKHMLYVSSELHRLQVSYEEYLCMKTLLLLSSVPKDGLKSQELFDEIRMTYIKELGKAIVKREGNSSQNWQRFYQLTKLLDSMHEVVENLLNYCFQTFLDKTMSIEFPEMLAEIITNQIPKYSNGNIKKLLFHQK
Sequence of Ubiquitin carboxyl-terminal hydrolase 1 (Homo sapiens) (O94782 whole entry, looked up): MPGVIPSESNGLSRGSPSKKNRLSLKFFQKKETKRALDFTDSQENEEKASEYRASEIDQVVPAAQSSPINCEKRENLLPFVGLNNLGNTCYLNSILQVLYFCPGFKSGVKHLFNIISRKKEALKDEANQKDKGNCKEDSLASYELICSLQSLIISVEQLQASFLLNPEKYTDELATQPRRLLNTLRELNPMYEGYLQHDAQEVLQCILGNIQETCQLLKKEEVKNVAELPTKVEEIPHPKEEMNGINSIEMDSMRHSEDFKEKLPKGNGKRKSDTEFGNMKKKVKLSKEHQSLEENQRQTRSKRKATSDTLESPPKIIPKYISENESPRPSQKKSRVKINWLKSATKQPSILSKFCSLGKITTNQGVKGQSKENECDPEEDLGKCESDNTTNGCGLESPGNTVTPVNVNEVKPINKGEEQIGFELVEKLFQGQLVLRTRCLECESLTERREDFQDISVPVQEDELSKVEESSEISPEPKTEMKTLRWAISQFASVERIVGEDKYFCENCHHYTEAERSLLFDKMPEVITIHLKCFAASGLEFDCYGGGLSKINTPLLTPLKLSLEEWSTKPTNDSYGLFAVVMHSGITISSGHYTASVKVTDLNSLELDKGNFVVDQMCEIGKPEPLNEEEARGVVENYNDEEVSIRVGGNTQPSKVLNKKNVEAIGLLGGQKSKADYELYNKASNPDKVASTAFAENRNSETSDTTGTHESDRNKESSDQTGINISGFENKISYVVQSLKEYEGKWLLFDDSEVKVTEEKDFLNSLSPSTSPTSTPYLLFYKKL

Structure (SMILES): CC(=O)OCC1=C(C(=O)[O-])N2C(=O)[C@@H](NC(=O)CCC[C@@H](N)C(=O)[O-])[C@H]2SC1.[Zn+2]
- outcome [1]: inactive
- Potency [2]: inactive
- Potency [3]: inactive
- Potency [4]: inactive

Structure (SMILES): c1cncc([C@@H]2CCCCN2)c1
- Potency [5]: 5.01 µM (active) and inactive
- Potency [6]: > 20.6 µM (inactive) and > 46 µM (inactive)
- Potency [7]: > 20.6 µM (inactive) and > 46 µM (inactive)
- outcome [8]: inactive
- Potency [9]: inactive
- Potency [10]: inactive

Structure (SMILES): Cc1cc(O)c2c(c1)O[C@@]1(C)CC[C@H]3C(C)(C)CCCC34CO[C@@H]2[C@H]41 (stereo not given in full)
- Potency [11]: inactive

Structure (SMILES): CN(C)Cc1c[nH]c2ccccc12
- Potency [5]: inactive
- Potency [6]: > 20.6 µM (inactive) and > 46 µM (inactive)
- Potency [7]: > 20.6 µM (inactive) and > 46 µM (inactive)
- outcome [8]: inactive
- Potency [12]: 15.8 µM (active)
- Potency [9]: inactive
- Potency [10]: inactive

Structure (SMILES): Cc1cn([C@@H]2C[C@@H](O)[C@H](CO)O2)c(=O)[nH]c1=O
- parasite growth, % of DMSO control [13]: 93.3%
- parasite growth remaining, % of DMSO control (lower = more inhibition) [14]: 92.6%
- growth, % of control [15]: 59.6%

Structure (SMILES): C[N+](C)(C)CCO
- Potency [16]: inactive

Structure (SMILES): CCCCCCCC(=O)O
- Potency [16]: inactive

Structure (SMILES): CCCCCCCCCCCC(=O)OCC(O)CO (stereo not given)
- Potency [16]: inactive

Structure (SMILES): COC(=O)C[C@](O)(CCCC(C)(C)O)C(=O)O[C@@H]1C(OC)=C[C@]23CCCN2CCc2cc4c(cc2[C@H]13)OCO4
- parasite growth, % of DMSO control [13]: 70%
- parasite growth remaining, % of DMSO control (lower = more inhibition) [14]: 85.8%
- growth, % of control [15]: 76.2%

Structure (SMILES): CC(=O)O[C@H]1C[C@@H]2CC[C@H]3[C@H]4C[C@H]([N+]5(C)CCCCC5)[C@@H](OC(C)=O)[C@@]4(C)CC[C@@H]3[C@@]2(C)C[C@H]1[N+]1(C)CCCCC1
- parasite growth, % of DMSO control [13]: 73.3%
- parasite growth remaining, % of DMSO control (lower = more inhibition) [14]: 88%
- growth, % of control [15]: 72.7%

Structure (SMILES): CN[C@H](CC(C)C)C(=O)N[C@H]1C(=O)N[C@@H](CC(N)=O)C(=O)N[C@H]2C(=O)N[C@H]3C(=O)N[C@H](C(=O)N[C@H](C(=O)O)c4cc(O)cc(O)c4-c4cc3ccc4O)[C@H](O)c3ccc(c(Cl)c3)Oc3cc2cc(c3O[C@@H]2O[C@H](CO)[C@@H](O)[C@H](O)[C@H]2O[C@H]2C[C@](C)(N)[C@H](O)[C@H](C)O2)Oc2ccc(cc2Cl)[C@H]1O
- outcome [1]: inactive

Structure (SMILES): CC(C)(O)C1OC2CCC3(C)C(O)(CCC4Cc5c([nH]c6ccccc56)C43C)C2=CC1=O (stereo not given)
- Potency [17]: inactive
- Potency [18]: 28.2 µM (active)
- max response [19]: 28.4% (inactive)

Structure (SMILES): CN(C)CCCN1c2ccccc2CCc2ccccc21
- Potency [11]: inactive

Structure (SMILES): O=S(=O)(c1cccc2c(I)cccc12)N1CCCNCC1
- Potency [11]: inactive

Structure (SMILES): CN1C2CCC1CC(OC(=O)C1CCC(C(=O)OC3CC4CCC(C3)N4C)(c3ccccc3)c3ccccc31)C2 (stereo not given)
- Potency [17]: inactive
- Potency [18]: 4.47 µM (active)
- max response [19]: -2.96% (inactive)

Structure (SMILES): OC[C@@H]1[C@@H](O)[C@H](O)[C@H]2[C@@H](O)CCN21
- Potency [17]: inactive
- Potency [18]: inactive

Structure (SMILES): C=C1C(=O)[C@@]23C(CC[C@@H]1[C@H]2O)[C@@]12CO[C@]3(O)[C@@H](O)[C@@H]1C(C)(C)CC[C@@H]2O (stereo not given in full)
- Potency [20]: 10 µM (active)

Structure (SMILES): CCCOc1ccc2[nH]cc(C3=CCNCC3)c2n1
- Potency [5]: 126 nM (active)
- Potency [6]: > 46 µM (inactive)
- Potency [7]: > 46 µM (inactive)
- outcome [8]: inactive
- Potency [12]: 2.51 µM (active)
- Potency [9]: inactive
- Potency [10]: inactive
- Potency [17]: inactive
- max response [19]: 2.34% (inactive)

Structure (SMILES): Cc1ccccc1O
- outcome [8]: inactive
- Potency [12]: inactive

Structure (SMILES): Clc1ccc2c(c1)N=C(N1CCNCC1)c1ccccc1N2
- Potency [11]: inactive

Structure (SMILES): OCCCNc1cc(-c2ccnc(Nc3cccc(Cl)c3)n2)ccn1
- Potency [20]: 5.62 µM (active)

Structure (SMILES): O=S(=O)(c1cccc2c(Cl)cccc12)N1CCCNCC1
- Potency [11]: inactive

Structure (SMILES): Cc1ccc(C(=O)Nc2cccc(C(F)(F)F)c2)cc1Nc1nc(-c2cccnc2)nc2c1cnn2C
- Potency [20]: 1.41 µM (active)

Structure (SMILES): CC(=O)[C@H]1CC[C@H]2[C@@H]3CCC4=CC(=O)CC[C@]4(C)[C@H]3CC[C@]12C
- Potency [12]: inactive
- Potency [2]: 11.2 µM (active)
- Potency [3]: 12.6 µM (active)
- Potency [4]: 8.91 µM (active)
- Potency [9]: inactive
- parasite growth, % of DMSO control [13]: 38.5%
- parasite growth remaining, % of DMSO control (lower = more inhibition) [14]: 85%
- growth, % of control [15]: 31%
